In the OligoGym collection:

biological target: FAM55C; assay: pooled miR-30 sensor sort-seq; sequence = guide strand; settings: shRNA
Note: reference of the scale not given here.

Sequence	sensor-assay potency score (higher = more potent)
AAACACTCTACTACCAACCAAA	-0.932
TTTGGTTTGAAGCAGAACCAGG	-1.09
TTTCTTTGTAAGCACTCTGTAA	-0.921
TTTATCTTCCTGTAAGCGCTGA	0.412
TTAGTTTCTTTTATTCTCCTGG	0.337
TAGTTTCAGAAATTCTTCCTGA	0.381
TTGAGATAGTTCTAGACTGTTA	-0.125
TTCAAGATGACAAAGTAGCTGG	0.358
TTAAACTCCACTAAATCTGGAA	-0.0245
TTACACAAAAGTCAATTCCTAA	-0.448
TATAATATCGTAGCATTCTTTA	-1.01
TAAGCTACAAACACTCTACTAC	0.449

biological target: FAM57A; assay: as above; settings: shRNA

Sequence	sensor-assay potency score (higher = more potent)
TTGCAGTAGAATGGGATGCTGA	-0.668
TTTAGCTGAATCAGAACCCTGC	0.947
TTTCGACTTAGGAAGTTTCGAA	-0.112
TTGGAGCAGGCTTAGTCCCTGC	-0.863
ATCATCACGCAGTCGGTGCGGC	-0.575
TGCACCGAGGAAACCAGCCTGG	-1.21
TTCGACTTAGGAAGTTTCGAAG	-0.637
TAGGAAGTTTCGAAGAGTGAGG	-0.893
TTGGGGAGTGTCAAAGAGCCGG	-1.25
TAGGACCAGTACATGAAGGGGA	0.407
ATCACGTCGTCGCAGGAGCGAA	-1.8
TGATGTGTGATCATGAGGCGGT	0.245
